Values joined by “and” are separate entries in the source; they are usually repeats but may differ in a detail not shown here. Equal entries are not always repeated. Results filed as inconclusive are left out. Values without a mark were called inactive. Active and inactive are the calls of the source. Calls come from the whole dose curve; as a rule, active = well fitted inhibition curve with a large enough effect in the repeat runs; inconclusive = weak or mixed curves; inactive = flat fitted curve, though single readings scatter.
% is set by controls: 0 for no effect and ±100 for the full control effect.

The target in the test is Voltage-gated inwardly rectifying potassium channel KCNH2 (Homo sapiens) (UniProt Q12809). In words: Human Ether-a-go-go-Related Gene (hERG) channel small molecule antagonists: fluorescence cell-based qHTS assay (AID 1671200). Note: nearly all actives have a fitted effect of over 50% in size. Particulars: hERG-U2OS cells, FluxOR thallium flux fluorescence; series mostly up to 76.8 µM. The source says: National Center for Advancing Translational Sciences [NCATS]
Sequence of Voltage-gated inwardly rectifying potassium channel KCNH2 (Homo sapiens) (Q12809 whole entry, looked up): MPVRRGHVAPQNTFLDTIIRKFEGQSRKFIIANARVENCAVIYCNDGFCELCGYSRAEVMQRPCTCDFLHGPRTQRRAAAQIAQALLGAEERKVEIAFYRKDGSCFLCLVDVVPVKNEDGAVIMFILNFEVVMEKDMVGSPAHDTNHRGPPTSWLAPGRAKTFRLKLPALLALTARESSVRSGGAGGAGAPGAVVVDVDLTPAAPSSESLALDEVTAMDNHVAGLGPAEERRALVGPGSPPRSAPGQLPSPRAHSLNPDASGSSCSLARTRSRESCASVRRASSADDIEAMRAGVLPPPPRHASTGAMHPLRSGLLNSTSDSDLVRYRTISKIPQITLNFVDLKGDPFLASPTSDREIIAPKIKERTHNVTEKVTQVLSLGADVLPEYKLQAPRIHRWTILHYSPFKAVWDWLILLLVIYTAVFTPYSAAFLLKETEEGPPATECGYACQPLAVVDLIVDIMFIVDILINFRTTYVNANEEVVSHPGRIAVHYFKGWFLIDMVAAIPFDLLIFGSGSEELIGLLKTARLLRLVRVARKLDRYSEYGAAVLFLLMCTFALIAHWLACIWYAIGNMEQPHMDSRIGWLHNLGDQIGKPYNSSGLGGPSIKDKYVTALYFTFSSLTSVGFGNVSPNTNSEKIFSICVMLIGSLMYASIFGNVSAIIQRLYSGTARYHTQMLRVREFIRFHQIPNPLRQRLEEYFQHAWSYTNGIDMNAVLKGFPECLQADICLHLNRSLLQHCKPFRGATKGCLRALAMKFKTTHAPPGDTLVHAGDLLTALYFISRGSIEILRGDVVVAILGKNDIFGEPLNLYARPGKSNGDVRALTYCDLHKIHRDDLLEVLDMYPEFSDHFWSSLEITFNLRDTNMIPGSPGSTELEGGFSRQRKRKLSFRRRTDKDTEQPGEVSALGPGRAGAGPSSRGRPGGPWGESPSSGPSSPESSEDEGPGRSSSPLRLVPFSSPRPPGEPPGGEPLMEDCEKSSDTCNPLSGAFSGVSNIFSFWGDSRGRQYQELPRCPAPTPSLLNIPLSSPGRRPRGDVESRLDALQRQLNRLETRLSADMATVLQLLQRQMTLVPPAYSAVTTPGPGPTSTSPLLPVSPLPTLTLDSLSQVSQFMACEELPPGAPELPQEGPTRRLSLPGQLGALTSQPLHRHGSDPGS
U.S. Environmental Protection Agency [EPA]
National Institutes of Environmental Health Sciences [NIEHS]
National Toxicology Program [NTP]
U.S. Food and Drug Administration [FDA]
Mutations in the hERG channel cause Long QT (LQT) syndrome. LQT syndrome is a cardiac disorder which can cause ventricle arrhythmia and sudden death. Additionally, compounds which block the hERG channel can cause acquired LQT syndrome. Several FDA approved drugs have been removed from the market due to their hERG blocking activity. A cell-based hERG channel inhibition assay can be used to screen chemical compounds that inhibit hERG channel. This assay measures hERG channel activity using thallium ions as surrogate ions to measure potassium into the cells.
Tox21 Assay Protocol Summary:
hERG-U2OS cells were resuspended in culture medium and dispensed into 1536-well, black wall/clear-bottom plates at 1000cells/well/3uL using a Multidrop Combi dispenser (Thermo Fisher, Waltham, MA). After plates were incubated at 37 C overnight, 3 uL of Loading Buffer provided by FluxOR II Potassium Ion Channel Assay kit (Thermo, Carlsbad, CA) was added to each well. The assay plates were then incubated at room temperature in the dark for 1h. […] After the assay plates were incubated at room temperature for 10 min, 1 uL of Stimulus Buffer provided by FluxOR II Potassium Ion Channel Assay kit was added into each well and fluorescence intensity (480nm excitation/540nm emission) was continuously measured for 2 min at 1 second intervals using a Functional Drug Screening System (FDSS) 7000EX kinetic plate reader (Hamamatsu, Japan).
Take `c1ccc2c(c1)ccc1ccccc12`: the outcome was inactive.

With `CCc1ccc(CCOc2ccc(CC3SC(=O)NC3=O)cc2)nc1` (stereo not given), the compound was called inactive.

In the case of `CCCCCCCCCCCCOCCO`, the compound was classed as inactive.

As for `O=C(O)c1cc(=O)c2c(OCC(O)COc3cccc4oc(C(=O)O)cc(=O)c34)cccc2o1`, the call was inactive.

Regarding `CC(O)COCC(C)O` (stereo not given), the compound was called inactive.

As for `CC(C)(N)CO`, the result was inactive.

For the compound `CCCCCC(N)=O`, the outcome was inactive.

As to `CCCCCCOCCO`, the compound was called inactive.

Consider `CC(=O)OCC(=O)[C@@]12N=C(C)O[C@@H]1C[C@H]1[C@@H]3CCC4=CC(=O)C=C[C@]4(C)[C@H]3[C@@H](O)C[C@@]12C`, for which the compound was classed as inactive.

As to `O=C(O)c1cc(O)c(O)c(O)c1`, the outcome was inactive.

Regarding `CSCCC=O`, the compound was called inactive.

In the case of `FC(F)(F)c1ccc(Cl)c(Cl)c1`, the compound was called inactive.

As to `CCCCCCCCCCCCCCO`, the compound was called inactive.

As for `Cc1ccc2oc(=O)ccc2c1`, the compound was classed as inactive.

For the compound `CCN(CC)CCCC(C)Nc1ccnc2cc(Cl)ccc12` (stereo not given), the activity change, negative = inhibition is 0.661% [at 6.97 µM] and 1.69% [at 15.8 µM].

In the case of `CCOC(=O)NNc1nncc2ccccc12`, the result was inactive.

As to `O=[N+]([O-])c1ccc(/C=C/c2ccc([N+](=O)[O-])cc2S(=O)(=O)O)c(S(=O)(=O)O)c1`, the compound was classed as inactive.

Take `CCCCCOC(C)=O`: the call was inactive.

As to `Fc1ccc(Br)cc1`, the compound was classed as inactive.

On to `CC(=O)Nc1ccccc1`, for which the call was inactive.

`CCCCCCCC(=O)OC`: the result was inactive.

In the case of `CCCCCC1=CCCC1=O`, the compound was classed as inactive.

For `O=C(Oc1ccccc1)c1ccccc1`, the compound was classed as inactive.

In the case of `COS(C)(=O)=O`, the compound was classed as inactive.

In the case of `CCCCCCCCCCCCS`, the outcome was inactive.

Regarding `c1ccc(OCCOc2ccccc2)cc1`, the result was inactive.

`Nc1ccccc1[N+](=O)[O-]`: the outcome was inactive.

Regarding `CCCSc1ccc2nc(NC(=O)OC)[nH]c2c1`, the call was inactive.

On to `O=C(O)CC(C(=O)O)C(CC(=O)O)C(=O)O` (stereo not given), for which the call was inactive.

In the case of `Cc1ccc(S(N)(=O)=O)cc1`, the outcome was inactive.

As for `Cc1cccc(O)c1`, the outcome was inactive.

For the compound `O=c1[nH]c(=O)n([C@H]2C[C@H](O)[C@@H](CO)O2)cc1Br`, the outcome was inactive.

For the compound `Cc1cccnc1`, the compound was classed as inactive.

As to `O=C=NCCCCCCN=C=O`, the outcome was inactive.

On to `c1c[nH]cn1`, for which the outcome was inactive.

Consider `O=c1[nH]nnc2ccccc12`, for which the outcome was inactive.

`CCN(CC)c1ccc(C(=O)c2ccccc2C(=O)O)c(O)c1`: the outcome was inactive.

In the case of `CCCC(C)=O`, the outcome was inactive.

Consider `C[C@H]1C[C@H]2[C@@H]3CCC4=CC(=O)C=C[C@]4(C)[C@@]3(F)[C@@H](O)C[C@]2(C)[C@@]1(O)C(=O)CO`, for which the compound was called inactive.

Consider `CC(C)c1ccc(S(=O)(=O)O)cc1`, for which the result was inactive.

(Values after PubChem BioAssay (Tox21).)
